# PubChem BioAssay (NCATS)
# Records with an inconclusive call do not appear. Calls of active or inactive are those of the source. Calls follow the shape of the dose curve; as a rule, active = well fitted cell-killing curve with a large enough effect; inconclusive = small, poorly fitted or top-dose-only effect, or effect the other way; inactive = no such curve, though single readings can be large or run the other way.
# Assay: Viability qHTS for spleen associated tyrosine kinase inhibitor (SYKi) drug resistant MV4-11 cells (AID 1963824); also: nearly all actives have a fitted effect of over 35% in size
# Conditions: SYKi-resistant MV4-11 viability, CellTiter-Glo, 72 h; series mostly up to 45 µM; viability, % of control: at the top concentration
# Summary of the method: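 CellTiter-Glo luminescence, read 10 min after reagent addition, reports viability after a 72 hr compound exposure. Cells are an MV4-11 line made resistant to SYK inhibition, seeded at 500 per well onto compound-containing plates.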
# Potency is read from the fitted curve at half-maximal effect.
SMILES,"viability, % of control",Potency
CC(C)CC(=O)NCCn1cc(C(=O)O)c(=O)cc1C(O)c1ccccc1 (stereo not drawn),81.5% (inactive),–
CC1=CC(=O)CC(C)(C)C1CCC(C)O[C@@H]1O[C@H](CO)[C@@H](O)[C@H](O)[C@H]1O (stereo partly drawn),79% (inactive),–
O=C(/C=C/c1ccc(O)cc1)OC[C@]12O[C@H]1[C@@H](O)[C@@H]1C=CO[C@@H](O[C@@H]3O[C@H](CO)[C@@H](O)[C@H](O)[C@H]3O)[C@@H]12,103% [at 17.3 µM] (inactive),–
C=C[C@@]1(C)CCC2=C([C@H]1OC(C)=O)[C@H](OC(C)=O)CC1[C@](C)(C(=O)OC)CC[C@H](OC(C)=O)[C@]21C (stereo partly drawn),67.8% [at 17.3 µM] (inactive),–
C=C(CO[C@@H]1O[C@H](CO[C@@H]2OC[C@](O)(CO)[C@H]2O)[C@@H](O)[C@H](O)[C@H]1O)C1Cc2cc(C(C)=O)ccc2O1 (stereo partly drawn),85.9% [at 17.3 µM] (inactive),–
COC(=O)c1ccc(O[C@@H]2O[C@H](CO)[C@@H](O)[C@H](O)[C@H]2O)c(OC)c1,81.4% (inactive),–
C=C(C)[C@@]1(O)C[C@@]2(C)C(=CC1=O)CC[C@@H](O)[C@@H]2C,78% (inactive),–
CC[C@]1(O)C[C@H]2CN(CCC3C(=Nc4ccccc43)[C@@](C(=O)OC)(c3cc4c(cc3OC)N(C)[C@H]3[C@@](O)(C(N)=O)[C@H](O)[C@]5(CC)C=CCN6CC[C@]43[C@@H]65)C2)C1 (stereo partly drawn),–,0.0366 µM (active)
C/C(=C\C(=O)C(C)C1CCC2C3=C(CCC21C)C1(C)CCC(=O)C(C)(C)C1(O)CC3)C(C)(C)O (stereo not drawn),–,10 µM (active)
Fc1ccc2c(CCNCc3cccc(OCC(F)(F)C(F)F)c3)c[nH]c2c1,–,16.4 µM (active)
COc1ccc(S(=O)(=O)Nc2c(C)cc(C)cc2C)cc1,–,20.6 µM (active)
NC(N)=NCCC[C@H](NC(=O)c1sccc1NS(=O)(=O)c1cccc2nsnc12)C(=O)O,74.7% (inactive),–
N#Cc1cnc2cnc(NCc3cccnc3)cc2c1Nc1ccc(F)c(Cl)c1,–,3.66 µM (active)
COc1ccc2c(c1)C(C(=O)N(Cc1ccc(N(C)C)cc1)c1ccc(C(C)C)cc1)CCC2 (stereo not drawn),–,14.6 µM (active)
COC(=O)C1=CO[C@@H](O[C@@H]2O[C@H](CO)[C@@H](O)[C@H](O)[C@H]2O)[C@@H]2[C@@H](CO)[C@@H](O)C(O)[C@H]12 (stereo partly drawn),83% [at 17.3 µM] (inactive),–
C[C@@H]1C[C@@H](O)[C@@]23CO[C@]2(CO)CCC[C@@H]3[C@@]12C[C@@H](c1ccoc1)OC2=O,88.1% (inactive),–
Cn1ncnc1[C@@H]1c2n[nH]c(=O)c3cc(F)cc(c23)N[C@H]1c1ccc(F)cc1,71.3% (inactive),–
COc1cc(O)cc(C)c1C(=O)OC1C(CO)OC(n2ccc(=O)[nH]c2=O)C1OC(C)=O (stereo not drawn),68.9% [at 17.3 µM] (inactive),–
C[C@@H]1C(=O)O[C@H]2[C@H]1CC[C@@]1(C)C(=O)C=C[C@@](C)(O)[C@H]21,102% (inactive),–
C[C@@H]1O[C@@H](O[C@H]2[C@H](O)[C@@H](O[C@@H]3O[C@H](CO)[C@@H](O)[C@H](O[C@@H]4O[C@H](CO)[C@@H](O)[C@H](O)[C@H]4O)[C@H]3O)[C@H](O[C@H]3CC[C@@]4(C)C(=CC[C@@H]5C4CC[C@@]4(C)C5C[C@@H]5OC6(CC[C@@](C)(CO[C@@H]7O[C@H](CO)[C@@H](O)[C@H](O)[C@H]7O)O6)[C@@H](C)[C@@H]54)C3)O[C@@H]2CO)[C@H](O)[C@H](O)[C@H]1O (stereo partly drawn),94.3% [at 9.25 µM] (inactive),–
COC(=O)CC[C@H](NC(=O)[C@H](CC(C)C)NC(=O)OCc1ccccc1)C(=O)N[C@@H](Cc1cnc[nH]1)C(=O)N[C@@H](CC(=O)OC)C(=O)CF,91.2% [at 9.25 µM] (inactive),–
Cc1coc2c1CC1OC1(C)CCC1OC1(C)C2 (stereo not drawn),86.6% (inactive),–
C[C@@H]1C[C@@H](O)[C@@]23CO[C@@H](O)[C@@H]2CCC[C@@H]3[C@@]12C[C@@H](c1ccoc1)OC2=O,92.2% (inactive),–
C=C(C)C(=O)OC1C(OC(C)=O)/C(C=O)=C\CC/C(CO)=C/C2OC(=O)C(=C)C21 (stereo not drawn),–,2 µM (active)
CC(=O)OC1CC2C3(C)CCC(OC(=O)CC(=O)O)C(C)(C)C3CCC2(C)C2(C)CCC(C3(C)CCC(=O)O3)C12 (stereo not drawn),–,6.32 µM (active)
Nc1nc(-c2nn(Cc3ccccc3F)c3ncccc23)ncc1C1CC1,–,1.32 µM (active)
O=C(/C=C/c1ccc(O)cc1)OC[C@@]1(O)C=C[C@@H]2C(C(=O)O)=CO[C@@H](O[C@@H]3O[C@H](CO)[C@@H](O)[C@H](O)[C@H]3O)[C@@H]21,89.7% [at 17.3 µM] (inactive),–
COc1cc(-c2nc(N[C@H](CO)Cc3ccccc3)ccc2C(=O)NCCOc2ccccc2)cc(OC)c1OC,–,25.9 µM (active)
